# PubChem BioAssay AID651812 (National Center for Advancing Translational Sciences (NCATS), 2012)
# Among all 2,100 compounds or so, about 650 (31%) were called active. Inconclusive results (about 16%) are left out. This is one part of the list. A number with no mark means an inactive call. The call rests on the fitted dose curve; in most records, active means well fitted inhibition curve with a large enough effect; inconclusive means small, poorly fitted or top-dose-only effect; inactive means flat fitted curve, though single readings scatter.
# Assay: qHTS for inhibitors of Vif-A3G interactions: Cherry picks; further: nearly all actives have a fitted effect of over 80% in size; on activity, negative = fluorescence increase: % of control where 0% means no effect
# Conditions: HeLa A3G-eYFP + Vif (tagged APOBEC3G with the HIV-1 protein that degrades it), 24 h; Potency: eYFP fluorescence increase; series mostly up to 36.9 µM; activity, negative = fluorescence increase: at the top concentration
# Source text: The recent discovery and characterization of host restriction factors, which provide a potent defense to invading retroviruses, has provided new targets for antiviral drug development. APOBEC3G (A3G) and APOBEC3F (A3F) are potent cytidine deaminases that block HIV-1 replication; HIV-1 expresses the Vif protein, which counteracts A3G and A3F by binding to them and inducing their proteasomal degradation. The Vif-A3G and Vif-A3F interactions provide two potential targets for development of small molecules which can interfere with the ability of Vif to degrade A3G or A3F. […] To identify inhibitors that can interfere with Vif mediated degradation of A3G and A3F, we have developed Hela cell lines that stably express A3G or A3F tagged with eYFP at the C-terminal end (A3G-eYFP or A3F-eYFP, respectively) and Vif. In the absence of an inhibitor, Vif induces degradation of A3G-eYFP and A3F-eYFP, and the cells are not fluorescent. In the presence of an inhibitor, it is expected that Vif will be unable to degrade A3G-eYFP and/or A3F-eYFP, resulting in an increase in yellow fluorescence. In this assay, Vif A3G was screened against the cherry picks ordered from the MLSMR. NIH Chemical Genomics Center [NCGC] NIH Molecular Libraries Probe Centers Network [MLPCN] MLPCN Grant: MH093245 Assay Submitter (PI): Vinay Pathak, National Cancer Institute
# A3G-Vif cells were harvested from T225 flask and resuspended in phenol free OPTI-MEM medium with 5% FBS. Then 5 uL of 140,000 cells/mL resuspended cells was dispensed into each well of low base Aurora COC 1,536-well plates (black walled, clear bottom) using a Multidrop Combi dispenser. After overnight culture at 37 deg C with 5% CO2, a total of 23 nL of compounds at 5 selected concentrations from the NPC or positive control (2 mM stock of MG132) in DMSO was transferred to each well of the assay plate using a pintool (Kalypsys, San Diego, CA), and the plates were further incubated at 37 deg C with 5% CO2 for 24 hours. After that, the plates were measured on Acumen Explorer (TTP Lab Tech). The fluorescence was detected by 488 nm/Ex and […].
# Potency means the concentration at half of the fitted maximal effect.
Compound,"activity, negative = fluorescence increase",Potency
CC[n+]1ccccc1/C=C/c1ccc(N(C)C)cc1,,18.4 µM (active)
O=C(N/N=C/c1ccc(Cl)cc1)c1cc(-c2cccnc2)nc2ccccc12,-2.64%,
Cc1cc(NC(=O)Nc2nnc(N(C)Cc3ccccc3)s2)ccc1Br,-0.0185% [at 46.1 µM],
Cc1c(C(=O)Nc2cnccn2)oc2ccccc12,-1.49%,
N#CC1=C(N)Oc2cc(N)ccc2C1c1ccc(F)cc1F (configuration not stated),,18.4 µM (active)
CCOc1cc(N(CC)CC)ccc1/C=C(/C#N)c1nc2ccccc2[nH]1,,4.61 µM (active)
Cc1sc2ncnc(N=Nc3c(O)[nH]c4ccccc34)c2c1C,,16.4 µM (active)
Cc1c(Cl)cccc1-c1ccc(/C=C(\C#N)c2nc3ccccc3[nH]2)o1,,16.4 µM (active)
COc1ccc(C2C(C#N)=C(N)Oc3c2ccc2cccnc32)cc1OC (configuration not stated),-2.64%,
Cc1ccc2nc3sc(C(=O)N4CCCc5ccccc54)c(N)c3cc2c1,,14 µM (active)
COc1ccc(N=c2oc3ccc(OC)cc3cc2-c2nc3ccccc3[nH]2)cc1,-6.38%,
CCNc1cc(N2CCN(C3CCCCC3)CC2)c2noc3c2c1C(=O)c1ccccc1-3,,16.4 µM (active)
Cc1ccc(CNC(=O)c2cccc3c2C(=O)c2ccc(N4CCC(C)CC4)cc2S3(=O)=O)cc1,,20.6 µM (active)
COc1ccc2oc(-c3ccccc3[N+](=O)[O-])cc(=O)c2c1,-8.58%,
COC(=O)c1c(N2C(=O)[C@H]3[C@@H](C2=O)[C@]2(C(=O)Nc4c(C)cccc42)N2CCC[C@@H]32)sc(C)c1C,-0.0305%,
COc1cc2c(c(OC)c1OC)-c1ccc(N(C)CC(OC)OC)c(=O)cc1[C@@H](NC(C)=O)CC2,-15.4%,
CC(=O)Nc1sc(/C(C#N)=C/c2ccc(Cl)c(Cl)c2)nc1-c1ccc(C)cc1,,5.8 µM (active)
Fc1ccc(-c2cnn3c(-c4cccs4)ccnc23)cc1,,12.5 µM (active)
Clc1ccc2c(c1)C(C1=NCCN1)c1ccccc1CS2 (configuration not stated),-2.39%,
COc1ccccc1N1C(=O)C2C(C(=O)c3ccccc3)=NN(c3ccc(C)cc3)C2C1=O (configuration not stated),-26.3%,
Cc1ccc(NS(=O)(=O)c2cc([N+](=O)[O-])ccc2N/N=C/c2sc(N3CCOCC3)nc2-c2ccccc2)c(C)c1,,0.158 µM (active)
Cc1ccc(NC(=O)c2ccc(NCC3CCCO3)c([N+](=O)[O-])c2)cc1Cl (configuration not stated),,16.4 µM (active)
COc1ccc(/C=N/NC(=O)c2ccccc2Cl)cc1CSc1nc2ccccc2s1,-9.1%,
Cc1[nH][nH]c(=O)c1C(c1c(C)[nH][nH]c1=O)c1cn(Cc2ccccc2Cl)c2ccccc12,-10.2%,
Clc1ccccc1C1CC(c2ccccc2)=Nc2ccccc2N1 (configuration not stated),-8.72% [at 46.1 µM],
CC(=O)Nc1sc(C)c(C)c1C(=O)OCC(=O)Nc1ccccc1,,20.6 µM (active)
O=C(NN=Cc1c(O)ccc2ccccc12)c1ccc2c(c1)OCO2,-26.3% [at 46.1 µM],
